Inconclusive results are not listed. More than one record can exist for a structure, and the calls need not agree. Activity calls are given as the source filed them. How the source made its calls: active means hit-call score of the fitted dose curve at least 0.9, where 1 is the maximum; inconclusive means response in the unintended direction; inactive means score below 0.9.
These compounds were tested against rat Thyrotropin Releasing Hormone Receptor (TRH), Trhr (gene 25570) (UniProt Q01717) (assay: NVS_GPCR_rTRH: NovaScreen (NVS) G Protein-Coupled Receptor Assay for rat Thyrotropin Releasing Hormone Receptor (TRH) (AID 2283329);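 further: hit means lower bound tracer signal versus DMSO baseline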).
Sequence of rat Thyrotropin Releasing Hormone Receptor (TRH), Trhr (gene 25570) (Q01717 whole entry, looked up): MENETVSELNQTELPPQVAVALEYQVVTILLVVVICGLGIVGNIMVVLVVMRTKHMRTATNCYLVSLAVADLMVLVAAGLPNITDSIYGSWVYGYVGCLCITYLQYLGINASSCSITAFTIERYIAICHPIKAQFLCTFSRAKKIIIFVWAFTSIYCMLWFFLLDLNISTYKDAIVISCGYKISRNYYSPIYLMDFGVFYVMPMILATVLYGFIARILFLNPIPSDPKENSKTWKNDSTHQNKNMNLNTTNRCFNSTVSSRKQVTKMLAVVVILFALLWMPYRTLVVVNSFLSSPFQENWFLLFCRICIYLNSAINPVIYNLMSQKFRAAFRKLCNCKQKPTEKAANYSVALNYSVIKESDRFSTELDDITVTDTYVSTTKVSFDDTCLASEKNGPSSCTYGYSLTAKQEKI
Procedure, shortened: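 Competitive radioligand binding on rat forebrain membrane preparations, with filtration and scintillation readout after 4 h. Primary testing in duplicate at 25 uM; actives confirmed in concentration-response. DMSO defined baseline.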
With `CCN(CC)c1ccc2c(-c3ccccc3C(=O)O)c3ccc(=[N+](CC)CC)cc-3oc2c1` the outcome was “inactive”. `OCCOCCOCCOCCO` was tested, and the outcome was “inactive”. For `CC(C)C[C@H]1C(=O)N2CCC[C@H]2[C@]2(O)O[C@](NC(=O)[C@@H]3C=C4c5cccc6[nH]c(Br)c(c56)C[C@H]4N(C)C3)(C(C)C)C(=O)N12`, the outcome was “inactive”.

Each compound was assayed against rat Peripheral-type Benzodiazepine Receptor (PBR), Tspo (gene 24230) (UniProt P16257) (assay: NVS_MP_rPBR: NovaScreen (NVS) Membrane Protein Assay for rat Peripheral-type Benzodiazepine Receptor (PBR) (AID 2283335)).
Sequence of rat Peripheral-type Benzodiazepine Receptor (PBR), Tspo (gene 24230) (P16257 whole entry, looked up): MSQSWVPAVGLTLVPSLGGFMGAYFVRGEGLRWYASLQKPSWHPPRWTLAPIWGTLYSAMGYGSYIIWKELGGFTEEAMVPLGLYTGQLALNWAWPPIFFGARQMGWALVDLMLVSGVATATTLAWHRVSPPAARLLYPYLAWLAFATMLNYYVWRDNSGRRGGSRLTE
Procedure: NVS_MP_rPBR is a biochemical, single-readout assay that uses extracted gene-proteins from Rat kidney membranes in a tissue-based cell-free assay. Measurements were taken 1 hour after chemical dosing in a 48-well plate.NVS_MP_rPBR is one of one assay component(s) measured or calculated from the NVS_MP_rPBR assay. It is designed to make measurements of radioligand binding, a form of binding reporter, as detected with scintillation counting signals by Filter-based radiodetection technology.Data from the assay component NVS_MP_rPBR was analyzed into 1 assay endpoint. This assay endpoint, NVS_MP_rPBR, was analyzed in the positive analysis fitting direction relative to DMSO as the negative control and baseline of activity. Using a type of binding reporter, loss-of-signal activity can be used to understand changes in the binding as they relate to the gene Tspo. Furthermore, this assay endpoint can be referred to as a primary readout, because the performed assay has only produced 1 assay endpoint. To generalize the intended target to other relatable targets, this assay endpoint is annotated to the transporter intended target family, where the subfamily is cholesterol transporter.
Binding assays used specific radioligands (tritiated, iodinated) with non-radioactive competitive displacement ligands in agonist or antagonist protocols (as indicated) and various reference compounds and inhibitors to titrate specific binding to receptors and transporters. Most enzyme assays (CYPs, kinases, phosphatases, proteases, HDACs) used recombinant protein and specific substrates (fluorescence mostly, some colorimetric and radioactive) and inhibitors, followed by a biochemical separation of substrate and product. All assays for the biochemical HTS were initially run in duplicate at a single concentration (10 uM for CYP450 assays and 25 uM for all others). […] Each assay was run with positive and negative controls, and concurrent controls on every plate. The follow-up (secondary) screen tested active chemical-pairs in concentration series, as well as a few additional assays not tested in the primary screen, some selected negative inactives, and several cases re-run in the concentration series for confirmatory purposes.
With `CCCCCCCCCCCCCCCCCC(=O)OCC(CC)CCCC` (stereo unspecified) the outcome was “inactive”. In the case of `O=C(Oc1ccccc1)c1ccc(O)cc1`, the AC50 is reported as 4.86 µM (active). For `CCCCCCCCCCC(CO)CCCCCCCC` (stereo unspecified), the outcome was “inactive”. For `CCN(CC)c1ccc2c(-c3ccccc3C(=O)O)c3ccc(=[N+](CC)CC)cc-3oc2c1`, the AC50 was 13.2 µM (active).

What follows are compounds tested against chimpanzee Androgen Receptor (AR), AR (gene 747460) (UniProt O97775) (assay: NVS_NR_cAR: NovaScreen (NVS) Nuclear Receptor Binding Assay for chimpanzee Androgen Receptor (AR) (AID 2283346);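 further: radioligand displacement from AR measured by scintillation counting in a cell-free assay; a loss of bound radioligand signal versus DMSO counts as binding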).
Sequence of chimpanzee Androgen Receptor (AR), AR (gene 747460) (O97775 whole entry, looked up): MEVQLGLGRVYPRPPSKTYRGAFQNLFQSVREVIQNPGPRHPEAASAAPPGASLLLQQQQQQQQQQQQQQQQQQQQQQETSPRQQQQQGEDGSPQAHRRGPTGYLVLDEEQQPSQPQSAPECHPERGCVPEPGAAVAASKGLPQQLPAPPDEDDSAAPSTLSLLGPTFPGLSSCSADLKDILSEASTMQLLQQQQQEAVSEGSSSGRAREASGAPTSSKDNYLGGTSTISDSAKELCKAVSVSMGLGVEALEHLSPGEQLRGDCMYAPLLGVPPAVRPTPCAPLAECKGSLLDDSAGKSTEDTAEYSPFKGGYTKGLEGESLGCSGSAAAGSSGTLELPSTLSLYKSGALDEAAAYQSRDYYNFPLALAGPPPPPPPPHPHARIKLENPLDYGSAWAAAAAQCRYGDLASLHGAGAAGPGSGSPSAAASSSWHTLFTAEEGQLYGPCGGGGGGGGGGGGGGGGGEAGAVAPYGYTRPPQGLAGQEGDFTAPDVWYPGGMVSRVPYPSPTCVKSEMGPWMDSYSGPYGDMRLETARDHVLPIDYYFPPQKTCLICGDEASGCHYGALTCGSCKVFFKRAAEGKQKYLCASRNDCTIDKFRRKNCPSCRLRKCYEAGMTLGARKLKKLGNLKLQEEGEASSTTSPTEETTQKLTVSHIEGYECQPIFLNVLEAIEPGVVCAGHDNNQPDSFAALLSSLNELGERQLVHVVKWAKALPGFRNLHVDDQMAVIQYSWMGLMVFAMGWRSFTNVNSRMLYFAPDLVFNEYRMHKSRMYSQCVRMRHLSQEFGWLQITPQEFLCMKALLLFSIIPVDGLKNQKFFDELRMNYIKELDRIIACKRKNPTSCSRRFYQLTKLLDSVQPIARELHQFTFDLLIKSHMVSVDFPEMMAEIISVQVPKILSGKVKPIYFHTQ
Procedure, shortened: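 Cell-free competition binding with insect-cell (Sf9/Sf21) extracted chimpanzee AR; scintillation signal from lysate at 72 h. Screened in duplicate at 25 uM, then concentration-response for actives; fitting relative to DMSO.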
`Cc1ccc(C(C)C)cc1O` was tested, and the AC50 was 10.6 µM (active). `O=C1C(c2[nH]c3ccc(S(=O)(=O)O)cc3c2O)=Nc2ccc(S(=O)(=O)O)cc21` was tested, and the outcome was “inactive”. With `O=Nc1ccc(Nc2ccccc2)cc1` the outcome was “inactive”. In the case of `CCN(CC)c1ccc(C(=C2C=CC(=[N+](CC)CC)C=C2)c2ccc(S(=O)(=O)O)cc2S(=O)(=O)[O-])cc1`, the outcome is reported as “inactive”. For `O=C(Oc1ccccc1)c1ccc(O)cc1`, the outcome was “inactive”. For `CCCCCCCCCCCCCCCC(=O)OC[C@H](O)[C@H]1OC(=O)C(O)=C1O`, the outcome was “inactive”. With `OCCOCCOCCOCCO` the outcome was “inactive”. In the case of `CC(=O)O[C@]1(C(C)=O)CC[C@H]2[C@@H]3C[C@H](C)C4=CC(=O)CC[C@]4(C)[C@H]3CC[C@@]21C`, the AC50 is reported as 0.422 µM (active). In the case of `C#C[C@]1(O)CC[C@H]2[C@@H]3CCC4=Cc5oncc5C[C@]4(C)[C@H]3CC[C@@]21C`, the outcome is reported as “inactive”. `CC(C)=CCCC(C)=CCCC(C)=CCO` was tested, and the outcome was “inactive”. With `C=CC(C)(O)CCC=C(C)CCC=C(C)C` (stereo unspecified) the outcome was “inactive”. For `CC(C)C[C@H]1C(=O)N2CCC[C@H]2[C@]2(O)O[C@](NC(=O)[C@@H]3C=C4c5cccc6[nH]c(Br)c(c56)C[C@H]4N(C)C3)(C(C)C)C(=O)N12`, the AC50 was 1.05 µM (active).

Each compound was assayed against Estrogen receptor (Homo sapiens) (UniProt P03372) (assay: NVS_NR_hER: NovaScreen (NVS) Nuclear Receptor Binding Assay for human Estrogen Receptor (ER) (AID 2283348)).
Sequence of Estrogen receptor (Homo sapiens) (P03372 whole entry, looked up): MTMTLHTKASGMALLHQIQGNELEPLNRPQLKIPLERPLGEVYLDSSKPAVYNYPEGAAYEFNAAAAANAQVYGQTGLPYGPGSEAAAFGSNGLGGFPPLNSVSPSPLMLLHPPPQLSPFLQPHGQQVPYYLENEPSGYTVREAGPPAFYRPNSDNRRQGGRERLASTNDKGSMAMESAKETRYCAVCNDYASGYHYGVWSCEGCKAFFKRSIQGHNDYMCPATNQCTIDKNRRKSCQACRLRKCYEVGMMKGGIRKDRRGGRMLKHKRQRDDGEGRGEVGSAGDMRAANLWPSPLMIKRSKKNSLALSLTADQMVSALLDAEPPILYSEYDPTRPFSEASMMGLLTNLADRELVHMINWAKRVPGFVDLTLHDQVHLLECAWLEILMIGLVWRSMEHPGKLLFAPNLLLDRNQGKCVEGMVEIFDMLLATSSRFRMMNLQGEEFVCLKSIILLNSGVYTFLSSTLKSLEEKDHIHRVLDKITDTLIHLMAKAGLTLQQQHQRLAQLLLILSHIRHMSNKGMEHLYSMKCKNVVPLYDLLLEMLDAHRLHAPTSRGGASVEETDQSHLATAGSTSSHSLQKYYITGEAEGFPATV
Procedure, shortened: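 Cell-free MCF7-derived ER preparation, specific radioligand displaced by test compound, read by scintillation counting 18 h post-dosing. Duplicate single-point 25 uM screen, then concentration-response confirmation; DMSO baseline.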
In the case of `CC(C)C(C)(C)C(C)(C)C(C)(C)S`, the outcome is reported as “inactive”. In the case of `O=Nc1ccc(Nc2ccccc2)cc1`, the outcome is reported as “inactive”. For `O=C(O)CCSCCC(=O)O`, the outcome was “inactive”. In the case of `c1cc(C(c2ccc(OCC3CO3)cc2)c2ccc(OCC3CO3)cc2)ccc1OCC1CO1` (stereo unspecified), the outcome is reported as “inactive”. With `O=C1c2ccccc2C(=O)N1SC1CCCCC1` the outcome was “inactive”. `CC(=O)[C@H]1CC[C@H]2[C@@H]3CC=C4C[C@@H](O)CC[C@]4(C)[C@H]3CC[C@]12C` was tested, and the outcome was “inactive”. For `NNc1nc(-c2ccc(N)cc2)cs1`, the outcome was “inactive”. For `CNCCCC12CCC(c3ccccc31)c1ccccc12`, the outcome was “inactive”. `CCCC(=O)c1cc(O)c(O)cc1O` was tested, and the AC50 was 7.55 µM (active). `C#C[C@]1(O)CC[C@H]2[C@@H]3CCC4=Cc5oncc5C[C@]4(C)[C@H]3CC[C@@]21C` was tested, and the AC50 was 11.5 µM (active) and the outcome was “inactive”. For `COC(=O)C1=C(C)NC(C)=C(C(=O)OCCN(C)Cc2ccccc2)C1c1cccc([N+](=O)[O-])c1` (stereo unspecified), the AC50 was 9.13 µM (active). With `CC(C)c1cccc(O)c1` the outcome was “inactive”. For `Clc1ccc2c(c1)C(N1CCNCC1)=Nc1ccccc1O2`, the outcome was “inactive”. With `CC1=CCC2C(C1)C2(C)C` (stereo unspecified) the outcome was “inactive”. For `Cc1cc(C2(c3cc(C)c(O)cc3C)OS(=O)(=O)c3ccccc32)c(C)cc1O`, the AC50 was 5.05 µM (active). In the case of `O=C(COc1ccc(Cl)cc1)N1CCN(Cc2ccc3c(c2)OCO3)CC1`, the outcome is reported as “inactive”.

From PubChem BioAssay (EPA / NIEHS)
